# Data taken from PubChem BioAssay AID504466 (National Center for Advancing Translational Sciences (NCATS), 2011).
# The whole screen tested about 330,000 compounds, of which about 4,200 (1.3%) were called active. Roughly 6% stayed inconclusive and do not appear here. The call rests on the fitted dose curve; in most records, active means well fitted activation curve with a large enough effect; inconclusive means small, poorly fitted or top-dose-only effect; inactive means no such curve, though single readings can be large or run the other way. For the sample, actives were picked, then their nearest neighbours and some compounds at random.
# Assay: qHTS screen for small molecules that induce genotoxicity in human embryonic kidney (HEK293T) cells expressing luciferase-tagged ELG1; further: nearly all actives have a fitted effect of over 60% in size; on activity change, positive = activation: % of control where 0% means no effect
# Settings: HEK293T ELG1-luciferase reporter, luminescence, 16 h; series mostly up to 46 µM; activity change, positive = activation: at the top concentration
# Excerpt: NIH Molecular Libraries Probe Production Network [MLPCN] NIH Chemical Genomics Center [NCGC] MLPCN Grant: 1 R03 MH092164-01 Assay Provider: Kyungjae Myung, NHGRI, NIH Keywords: MLPCN, qHTS, NCGC, genotoxicity, cancer Assay Overview: Cancer cells divide rapidly compared to normal cells in the body. During cell division, cancer cells need to duplicate their genome by DNA replication. The failure of genome duplication leads to cancer cells' death. Therefore, inhibitors of DNA replication could specifically kill cancer cells. Based on this concept, many chemotherapeutic agents were developed and have been used to treat cancer patients. However, there are a limited number of agents available in the clinical setting, and some of those that do exist have low efficacy and severe side effects. Therefore, if we can find the compounds that effectively block DNA replication either by directly damaging DNA or by inhibiting other cellular mechanisms, the options for cancer treatment will be broadened. With this in mind, we developed a quantitative high-throughput ELG1-luciferase reporter gene assay. Since the level of human ELG1 protein is enhanced in response to genetic stresses, increases in luciferase activity can be used to identify compounds that cause genetic stress.
# Assay Protocol Summary: For genotoxicity screening, 2,000 cells in 5 uL/well were dispensed into white, solid-bottom 1536-well plates using a solenoid-based dispenser. Following transfer of 23 nL compound or DMSO vehicle by a pin tool, the plates were incubated 16 hr at 37 °C and 5% CO2. 5 ul ONE-Glo (Promega) was then added to each plate and following a 30 min incubation at room temperature, luciferase activity was quantified on a ViewLux CCD-based plate reader.
# Potency means the concentration at half of the fitted maximal effect.
SMILES,"activity change, positive = activation",Potency
O=C1CCC/C=C/C[C@@H](CC(=O)N(CCO)Cc2ccccc2)C(=O)NC[C@H](c2ccccc2)O1,3.07% (inactive),–
COc1ccc(S(=O)(=O)N(C)C[C@@H]2Oc3ccc(NS(=O)(=O)c4cn(C)cn4)cc3C(=O)N([C@@H](C)CO)C[C@@H]2C)cc1,-0.23% (inactive),–
Cc1cccc(-n2ncc3c(N4CCc5ccccc54)ncnc32)c1,–,2.59 µM (active)
Fc1ccc2nc(N3CCCCC3)sc2c1,–,7.31 µM (active)
COc1cc(/C=N/O)ccc1OCc1ccc([N+](=O)[O-])cc1,–,9.2 µM (active)
CC[C@]12c3[nH]c4ccc(OC)cc4c3CCN1C(=O)C(CC(=O)NCCN1CCOCC1)C[C@@H]2C(=O)N1CCN(C(=O)C2CC2)CC1 (some centres undefined),6.98% (inactive),–
O=C(c1noc2c1CCCC2)N1CCc2ccccc2C1,–,20.6 µM (active)
Cn1cccc1C(=O)OCC(=O)c1ccc(Br)s1,17.4% (inactive),–
COc1ccc(-c2nnc(SCc3cccnc3)o2)cc1,15.4% (inactive),–
O=C(Nc1ccc(NC(=O)c2ccc3c(c2)OCO3)cc1)c1cccc(Cl)c1,14.4% (inactive),–
Oc1ccc(/C=N/NC2=NCCCCC2)c(O)c1,–,7.31 µM (active)
Cc1cc(C(=O)NCCc2ccc(Cl)cc2)n(-c2ccccc2)n1,-0.508% (inactive),–
Cc1nccn1CC(=O)N/N=C/c1ccc(O)c(O)c1,0.2% (inactive),–
O=C(Nc1cccc(NC(=O)c2ccco2)c1)c1cnccn1,-4.27% (inactive),–
O=C(NC(=O)c1ccccc1)Nc1ccccc1O,–,1.83 µM (active)
C[C@H](CO)N1C[C@H](C)[C@@H](CN(C)Cc2ccc(-c3ccccc3)cc2)Oc2ccc(NC(=O)Cn3cnnn3)cc2C1=O,-0.487% (inactive),–
O=C(Nc1cccc(S(=O)(=O)N2CCCCC2)c1)c1ccc2c(c1)OCO2,-5% (inactive),–
CCCc1cc(=O)oc2c(C)c(OCC(=O)Nc3ccccn3)ccc12,–,5.17 µM (active)
O=C(NNS(=O)(=O)c1c(F)cc(F)c(Cl)c1F)C12CC3CC(CC(C3)C1)C2,-0.967% (inactive),–
O=C(c1ccc(N2CCOCC2)c([N+](=O)[O-])c1)N1CCN(c2ccccc2F)CC1,-9.33% (inactive),–
COc1ccccc1CNC(=O)COC(=O)c1cccs1,-1.05% (inactive),–
O=C(N[C@H]1C/C=C\C(c2ccc(F)cc2)N(Cc2ccccc2)C(=O)C1)OCC1c2ccccc2-c2ccccc21 (some centres undefined),-1.55% (inactive),–
O=C(Nc1nnc(-c2ccccc2)o1)c1cccc(S(=O)(=O)N2CCOCC2)c1,-10.2% (inactive),–
Cc1ccc(Oc2nc(-c3ccccn3)nc3ccccc23)cc1,-14.1% (inactive),–
COCCNC(=O)COc1ccccc1C,3.83% (inactive),–

SMILES,"activity change, positive = activation",Potency
CCN(CC)C(=O)[C@H]1CC(CC(=O)NCc2ccco2)C(=O)N2CCc3c([nH]c4ccccc34)[C@]12C (some centres undefined),0.825% (inactive),–
NS(=O)(=O)c1ccc(CNC(=S)NC(=O)c2ccco2)cc1,2.68% (inactive),–
O=C(COC(=O)CN1C(=O)C2CCCCC2C1=O)Nc1ccc(F)c(F)c1F (centres undefined),1.33% (inactive),–
COc1ccc(NC(=O)COC(=O)c2n[nH]c3ccccc23)c(OC)c1,-1.81% (inactive),–
CN(CC(=O)O)C(=O)c1ccccc1,2.86% (inactive),–
COc1cc(/C=N/Nc2nn3cnnc3c3ccccc23)cc(OC)c1OC,-0.781% (inactive),–
CCOC(=O)c1c(N)nn(C(=O)c2ccccc2)c1-c1ccccc1,-8.81% (inactive),–
CCOC(=O)N1CCC(NC(=O)c2cnn3ccccc23)CC1,-1.21% (inactive),–
Cc1noc(C)c1-c1ccc2ncnc(NC(C)c3ccco3)c2c1 (centres undefined),–,16.4 µM (active)
CC[C@]12c3[nH]c4ccc(Cl)cc4c3CCN1C(=O)[C@@H](CC(=O)NCCCOC)C[C@@H]2C(=O)N1CCN(C(=O)C2CC2)CC1,7.73% (inactive),–
CC(=O)c1sc(N)nc1C,4.58% (inactive),–
COc1ccccc1CNC(=O)c1ccc(Cl)c(S(=O)(=O)N2CCCC2)c1,-0.595% (inactive),–
CCCN(C(=O)CSc1nnc(N)s1)c1c(N)n(Cc2ccccc2)c(=O)[nH]c1=O,-2% (inactive),–
COC(=O)c1ccc(CNC(=O)c2ccc3oc(C(C)C)nc3c2)cc1,–,20.6 µM (active)
COc1cccc(Nc2nc(N)c([N+](=O)[O-])c(NCc3ccco3)n2)c1,-1.09% (inactive),–
O=C(N[C@@H]1C/C=C\C[C@@H](CC(=O)N(CCO)Cc2ccccc2)C(=O)N[C@H](Cc2ccccc2)COC1=O)OCC1c2ccccc2-c2ccccc21,-0.759% (inactive),–
COc1ccc(C(=O)OCC(=O)Nc2cccc(C(C)=O)c2)cc1OC,-2.98% (inactive),–
Cc1cc(NC(=O)CSCC(=O)NC(C)c2ccccc2)no1 (centres undefined),1.08% (inactive),–
COc1ccc(CNC(=O)COC(=O)c2sccc2C)cc1OC,-0.24% (inactive),–
COc1cccc(-n2c(=S)[nH]c3c(oc4ccccc43)c2=O)c1,11.3% (inactive),–
O=C(CSC(=S)N1CCOCC1)c1ccccc1,–,2.06 µM (active)
Cc1ccc(NC(=O)NC(=O)CSc2nnc(-c3ccc(OC(F)F)cc3)n2N)c(C)c1,3.7% (inactive),–
COc1ccc(-c2sc3ccccc3c2-c2ccc(OCCN3CCOCC3)cc2)cc1,-2.58% (inactive),–
CC(OC(=O)/C=C/c1ccccc1)C(=O)Nc1ccc(C(N)=O)cc1 (centres undefined),0.672% (inactive),–
O=C(NNc1ncnc2c1cnn2-c1ccccc1)c1ccco1,33.8% (inactive),–

SMILES,"activity change, positive = activation",Potency
Cc1ccc(S(=O)(=O)N2[C@@H](c3ccc(Br)cc3)C(C(=O)O)=C[C@H]2CC2CCCC2)cc1,0.375% (inactive),–
Cc1noc(C)c1NC(=O)Nc1ccc2c(c1)C(=O)N([C@H](C)CO)C[C@H](C)[C@@H](CN(C)S(=O)(=O)c1cn(C)cn1)O2,2.22% (inactive),–
CC1(C)C[C@H]2C3=CCC4[C@@]5(C)CC[C@H](O)[C@](C)(CO)C5CC[C@@]4(C)[C@]3(C)C[C@@H](O)[C@@]2(CO)[C@@H](O)[C@@H]1O (some centres undefined),1.48% (inactive),–
Cc1ccc2nc(NC3=NCN(CCc4ccccc4)CN3)nc(C)c2c1,-4.53% (inactive),–
CC(C)Sc1ncnc2c1cnn2-c1ccccc1,–,8.2 µM (active)
CCN(c1ccccc1)S(=O)(=O)c1ccc(C(=O)Nc2ccccc2OC)cc1,-6.55% (inactive),–
Cc1cccc(OCC(=O)OCC(=O)Nc2ccc(Cl)cn2)c1,-1.42% (inactive),–
CC(=O)c1sc(N/N=C\c2ccc(C)cc2)nc1C,–,18.4 µM (active)
CC(C)N(C(=O)[C@H]1C[C@H](CC(=O)NCCC2=CCCCC2)C(=O)N2CCc3c([nH]c4cc(CCC(=O)N(C)C)ccc34)[C@]12C)C(C)C,3.22% (inactive),–
CCCC(CNC(=O)COC(=O)C1=NNC(=O)CC1)c1ccc(Cl)cc1Cl (centres undefined),-0.937% (inactive),–
C/C(=N\NC(=O)OC(C)(C)C)c1ccc[nH]1,–,14.6 µM (active)
Cc1cccc2c(=O)n3c(nc12)CCCCC3,-4.76% (inactive),–
CC1CCN(c2oc(-c3ccccc3F)nc2C#N)CC1,–,16.4 µM (active)
O=C(CSc1ncnc2sccc12)NC1CCS(=O)(=O)C1 (centres undefined),1.63% (inactive),–
O=C(CSc1nc2ccccc2c(=O)n1-c1ccc(F)cc1)NC1CC1,4.22% (inactive),–
Cc1ccc(S(=O)(=O)NCCC(=O)Nc2cccc(S(N)(=O)=O)c2)cc1C,-2.2% (inactive),–
O=C(NOCc1ccccc1)c1cccc([N+](=O)[O-])c1,12.2% (inactive),–
C=CC[C@H](CC(=O)N(CCO)Cc1ccccc1)C(=O)N[C@@H](COC(=O)[C@@H](CC=C)Cc1ccc(F)cc1)Cc1ccccc1,-6.21% (inactive),–
O=C(CNC(=O)c1ccc2ccccc2c1)Nc1ncccc1O,16.9% (inactive),–
CCN1C[C@@H]2[C@@H]3C(=O)N(Cc4ccccc4)C(=O)[C@@H]3[C@](Cc3ccccc3)(C(=O)OC)N2C1=NC1CCCCC1,-3.08% (inactive),–
Cc1c(NC(=O)CN(C)CC(=O)Nc2ccc(F)c(F)c2F)c(=O)n(-c2ccccc2)n1C,0.0923% (inactive),–
CC(=O)Oc1ccc2c(c1)C(=O)c1ccccc1C2=O,18.5% (inactive),–
CCn1c(SCc2ccccc2)nc2c(c1=O)SCC2,4.43% (inactive),–
Cc1ccc(S(=O)(=O)NCCC(=O)Nc2ccc(C)c(Cl)c2)cc1C,-1.62% (inactive),–
Cc1cccc(-n2ncc(Cl)c(Cl)c2=O)c1,-13.8% (inactive),–

SMILES,"activity change, positive = activation",Potency
C=CCC[C@H](Cc1ccc(F)cc1)C(=O)OC[C@@H](Cc1c[nH]c2ccccc12)NC(=O)[C@H](CC=C)CC(=O)N[C@H](CO)Cc1ccccc1,-3.43% (inactive),–
N#Cc1cc([N+](=O)[O-])ccc1NC(=O)COC(=O)c1cnccn1,-4.95% (inactive),–
COc1cc(C(=O)OCc2cc(=O)n3ccsc3n2)ccc1OC(C)C,7.03% (inactive),–
Cc1ccc(-n2nc3ccc(NC(=O)/C=C/c4ccco4)cc3n2)cc1C,19.8% (inactive),–
O=C(NCCCN1CCOCC1)c1cn(-c2ccccc2)nc1-c1ccc(F)cc1,1.72% (inactive),–
O=C(Nc1ccccc1)c1ccc2c(c1)OCO2,–,9.2 µM (active)
Cc1ccc(-c2noc(CSc3nnc(-c4ccncc4)n3-c3ccc(F)cc3)n2)cc1,-16.5% (inactive),–
CCc1ccc(NC2Nc3cc(C)nn3S2)cc1 (centres undefined),–,9.2 µM (active)
O=C(COc1ccccc1F)NNC(=O)c1cc(Br)ccc1Cl,-1.83% (inactive),–
O=C(Nc1ccc2c(c1)OCO2)c1ccc(N2C(=O)c3ccccc3C2=O)cc1,10.5% (inactive),–
CCOC(=O)CSc1nnc(-c2ccc([N+](=O)[O-])cc2)o1,-0.612% (inactive),–
O=C(Nc1ccccc1C(F)(F)F)c1cc(-c2ccc(O)cc2)on1,13.9% (inactive),–
CC(=O)Nc1ccc(NC(=S)NC(=O)/C=C/c2ccccc2)cc1,-5.8% (inactive),–
COC(=O)CSc1nc(C)c2ccc(OC)cc2n1,-1.32% (inactive),–
COc1cc(C)ccc1OCC(=O)OCC(=O)c1ccc[nH]1,3.48% (inactive),–
CCCCNc1c(-c2ccc(OC)c(Sc3ccc(OC)cc3)c2)nc2ccc(Cl)cn12,-4.18% (inactive),–
O=C(O)c1ccccc1-c1ccccc1C(=O)Nc1cccc2ccccc12,-0.978% (inactive),–
Cn1c(=NC(=O)c2cnccn2)sc2ccccc21,–,8.2 µM (active)
C[C@H](NS(=O)(=O)c1ccc(Cl)cc1)C(=O)OCC(=O)N1CCOCC1,-0.494% (inactive),–
CC(=O)Nc1ccc(/C=C/C(=O)c2ccccc2)cc1,–,16.4 µM (active)
Cc1cc([N+](=O)[O-])ccc1NC(=O)C1CCCO1 (centres undefined),-1.87% (inactive),–
CCOC(=O)[C@H]1[C@H]2COc3ccccc3[C@@H]2N2C(=O)CN(Cc3ccccc3)C(=O)[C@@]12C,0.713% (inactive),–
COc1ccc(N=Cc2c(O)[nH]c3ccccc23)cc1OC,–,14.6 µM (active)
COc1ccc(C(=O)Nc2cc(S(=O)(=O)N3CCCC3)ccc2Cl)cc1,-0.914% (inactive),–
